# About 83,000 compounds went through this panel and 20% of them were active in at least one assay; those are over-represented in the sample as a whole.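 Testing used 96-well plates and a 48-hour single-concentration exposure. Example: -40 means 40% of the starting cells died.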 A number with no mark means an inactive call. Active and inactive are the calls of the source. The calls were made as follows: active = growth percent below 10; inactive = the rest.
# How the values were obtained:
# Experiment in all cases: NCI-60 one-dose screen, 48 h (100 = growth as untreated, 0 = no growth, -100 = all killed)
# Conditions in all cases: 10 µM unless noted
# HCT-15 colon = test system: HCT-15 colon
# HT29 colon = test system: HT29 colon
# SNB-75 CNS = test system: SNB-75 CNS
# SNB-19 CNS = test system: SNB-19 CNS
# U251 CNS = test system: U251 CNS
# PC-3 prostate = test system: PC-3 prostate
# SK-MEL-5 melanoma = test system: SK-MEL-5 melanoma
# LOX IMVI melanoma = test system: LOX IMVI melanoma
# SK-MEL-28 melanoma = test system: SK-MEL-28 melanoma
# SK-MEL-2 melanoma = test system: SK-MEL-2 melanoma
# EKVX NSCLC = test system: EKVX NSCLC
# SN12C renal = test system: SN12C renal
# UO-31 renal = test system: UO-31 renal
# TK-10 renal = test system: TK-10 renal
# ACHN renal = test system: ACHN renal
# A498 renal = test system: A498 renal
# CCRF-CEM leukemia = test system: CCRF-CEM leukemia
# MOLT-4 leukemia = test system: MOLT-4 leukemia
# CAKI-1 renal = test system: CAKI-1 renal
Compound,growth (HCT-15 colon),growth (HT29 colon),growth (SNB-75 CNS) [%],growth (SNB-19 CNS) [%],growth (U251 CNS) [%],growth (PC-3 prostate) [%],growth (SK-MEL-5 melanoma) [%],growth (LOX IMVI melanoma),growth (SK-MEL-28 melanoma),growth (SK-MEL-2 melanoma) [%],growth (EKVX NSCLC) [%],growth (SN12C renal),growth (UO-31 renal),growth (TK-10 renal),growth (ACHN renal),growth (A498 renal) [%],growth (CCRF-CEM leukemia),growth (MOLT-4 leukemia),growth (CAKI-1 renal) [%]
COc1ccc2c(c1)c(-c1nc(-c3c[nH]c4ncccc34)cs1)cn2CCNC(=O)OC(C)(C)C,54.6%,71.3%,68.2,93,69.1,31.8,54.2,71.9%,88.1%,86.6,55.6,84.8%,49.3%,89.2%,67.9%,85.3,48.2%,55.7%,–
COc1cc(/C=N/Nc2ncnc3c2c(C)nn3-c2ccc(F)cc2)ccc1O,81.1%,92.3%,82.5,93.3,94.4,73,56.6,81%,107%,89.9,87.6,85.1%,64.4%,88.7%,92.7%,103,62%,61.7%,–
O=C1c2ccccc2NC(c2cn(-c3ccccc3)nc2-c2cccnc2)N1Cc1ccccc1 (stereo not drawn),84.7%,84.5%,92.9,109,93.6,76.5,94.2,80.2%,108%,88,81.3,87.3%,65.4%,105%,102%,92,91.5%,67.9%,–
O=C1c2ccccc2NC(c2cn(-c3ccccc3)nc2-c2cccs2)N1Cc1ccccc1 (stereo not drawn),77.7%,75%,87.7,95.4,86.9,64.8,80.9,62.1%,97.3%,74,72.1,90.8%,57.5%,91.1%,86.2%,84,95.6%,55.1%,–
Cc1cc(N2CCOCC2)nc(N(CCCNc2ccnc3cc(Cl)ccc23)Cc2ccco2)n1,24%,-2.68% (active),51.6,20.4,25.4,34.7,11.3,4.95% (active),49.5%,11.9,49.4,40.4%,32.2%,47.9%,46.9%,45.2,30.6%,9.42% (active),–
C=C1C(=O)O[C@H]2[C@H]1CC/C(COC(=O)NCCc1c[nH]c3ccccc13)=C\CC[C@@]1(C)O[C@@H]21,-9.58% (active),-39.8% (active),61.3,56.9,59.9,35.1,12.8,-63.2% (active),-17.6% (active),61.5,69.2,-0.18% (active),-100% (active),-20.7% (active),-93.7% (active),80.8,3.28% (active),-3.9% (active),–
Cc1ccc(C)c2c1CCC2C(C)C (stereo not drawn),109%,105%,88.4,101,96.7,90.1,98.5,96%,103%,110,102,98.6%,88.5%,95.6%,97.3%,–,–,86.4%,95.8
COc1ccc2c(c1)c(-c1nc(-c3c[nH]c4ncccc34)cs1)cn2CCN,43.7%,55.9%,56.6,79.4,66.7,42.8,72.9,66%,100%,75.2,50.1,78.2%,48.5%,71.9%,41.3%,72.2,55.8%,46.4%,–

# — PubChem BioAssay (NCI)
